Measurements taken from PubChem BioAssay (EPA / NIEHS).
Where “and” joins values, the source holds several entries; their conditions need not be identical. Identical values can stand only once. Some compounds were tested as several samples or in several runs, with calls that do not always agree. Calls of active or inactive are those of the source. Rule for the calls: active = hit-call score of the fitted dose curve at least 0.9, where 1 is the maximum; inactive = score below 0.9.

Assays:
[1] = read-out: C-C motif chemokine 2 (Homo sapiens) (UniProt P13500); assay: BSK_KF3CT_MCP1: BioMAP Diversity Plus: KF3CT Assay for Monocyte Chemoattractant Protein 1 (MCP1/CCL2) Biomarker Activity (AID 2283073); settings: primary human keratinocytes with fibroblasts; actives raise or lower the signal
Summary of the method: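 ELISA read-out of MCP-1, 24 h post-dose, in primary human skin keratinocytes co-cultured with fibroblasts. Parallel SRB staining monitors cytotoxicity; changes fitted both directions relative to DMSO.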

[2] = read-out: Matrix Metallopeptidase 9 (MMP9), MMP9 (gene 4318); assay: BSK_KF3CT_MMP9: BioMAP Diversity Plus: KF3CT Assay for Matrix Metallopeptidase 9 (MMP9) Biomarker Activity (AID 2283074); settings: primary human keratinocytes with fibroblasts; actives raise or lower the signal;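 for AC50: MMP9 protein level quantified by ELISA in the co-culture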
Summary of the method: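 Human keratinocyte/foreskin fibroblast co-culture; compound added; 24 h; MMP-9 by ELISA; bidirectional fit vs DMSO baseline.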

[3] = read-out: urokinase plasminogen activator (uPA), PLAU (gene 5328); assay: BSK_KF3CT_uPA: BioMAP Diversity Plus: KF3CT Assay for urokinase plasminogen activator (uPA) Biomarker Activity (AID 2283075); settings: primary human keratinocytes with fibroblasts; actives raise or lower the signal
Summary of the method: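 ELISA readout of uPA, analyzed for signal gain or loss relative to DMSO, from a human primary keratinocyte–foreskin fibroblast co-culture measured 24 h after chemical treatment.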

[4] = read-out: CD40, CD40 (gene 958); assay: BSK_LPS_CD40: BioMAP Diversity Plus: LPS Assay for CD40 Biomarker Activity (AID 2283076); settings: primary human HUVEC with PBMC; actives raise or lower the signal
Summary of the method: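 In the LPS system of human endothelial cells with peripheral blood mononuclear cells, CD40 levels were read by ELISA 24 h post-treatment. Signal changes in either direction were fitted against the DMSO baseline, with parallel SRB protein staining.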

[5] = read-out: E-selectin (Homo sapiens) (UniProt P16581); assay: BSK_LPS_Eselectin: BioMAP Diversity Plus: LPS Assay for Eselectin Biomarker Activity (AID 2283077); settings: primary human HUVEC with PBMC; actives raise or lower the signal
Summary of the method: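 E-selectin ELISA on LPS-stimulated endothelial cell/PBMC co-cultures, read 24 h post-treatment; gains and losses fitted against DMSO. Parallel SRB staining (0.1% SRB after 10% TCA fixation, 560 nm) flags overt cytotoxicity.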

[6] = read-out: Interleukin-8 (IL8), CXCL8 (gene 3576); assay: BSK_LPS_IL8: BioMAP Diversity Plus: LPS Assay for Interleukin-8 (IL8) Biomarker Activity (AID 2283078); settings: primary human HUVEC with PBMC; actives raise or lower the signal
Summary of the method: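 ELISA read-out of IL-8 after 24 h chemical treatment of LPS-activated endothelial/PBMC human primary co-cultures. Changes either up or down relative to DMSO; overt cytotoxicity checked by sulforhodamine B staining in parallel wells.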

[7] = BSK_LPS_SRB: Viability Assessment in the BioMAP Diversity Plus: LPS Assay (AID 2283079); settings: primary human HUVEC with PBMC;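 note: total protein by sulforhodamine B absorbance as a cytotoxicity measure; measured one day after compound addition; fitted in both directions against DMSO so loss or gain of signal counts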
Summary of the method: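 SRB viability endpoint: cells fixed with 10% TCA, stained with 0.1% SRB, read at 560 nm, 24 h post-dose. HUVEC/PBMC co-culture; signal change in either direction scored relative to DMSO.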

[8] = read-out: Interleukin-1 alpha (IL1a), IL1A (gene 3552); assay: BSK_LPS_IL1a: BioMAP Diversity Plus: LPS Assay for Interleukin-1 alpha (IL1a) Biomarker Activity (AID 2283080); settings: primary human HUVEC with PBMC; actives raise or lower the signal
Summary of the method: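 Readout is IL-1a level by ELISA, 24 h post-dose, fitted as gain or loss relative to DMSO. System: LPS-activated human primary co-culture of vascular endothelium and peripheral blood mononuclear cells, with parallel SRB total-protein cytotoxicity.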

[9] = read-out: Monocyte Chemoattractant Protein-1 (MCP1), CCL2 (gene 6347); assay: BSK_LPS_MCP1: BioMAP Diversity Plus: LPS Assay for Monocyte Chemoattractant Protein-1 (MCP1) Biomarker Activity (AID 2283081); settings: primary human HUVEC with PBMC; actives raise or lower the signal;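 for AC50: secreted MCP-1 protein quantified by ELISA in culture supernatant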
Summary of the method: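 Secreted MCP-1 read by ELISA at 24 h post-dosing in an LPS-activated co-culture of endothelial cells with peripheral blood mononuclear cells. Fits run in both directions, DMSO as baseline; parallel SRB staining tracks overt cytotoxicity.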

[10] = BSK_LPS_PGE2: BioMAP Diversity Plus: LPS Assay for Prostaglandin E2 (PGE2) Biomarker Activity (AID 2283082); settings: primary human HUVEC with PBMC; actives raise or lower the signal;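 for AC50: secreted prostaglandin E2 measured by ELISA in LPS-stimulated co-culture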
Summary of the method: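 HUVEC plus PBMC co-culture stimulated with LPS; secreted PGE2 quantified by ELISA 24 h after chemical dosing. Activity fitted bidirectionally against DMSO as negative control and baseline; parallel SRB total-protein staining served as cytotoxicity check.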

Measured: AC50

E-selectin (Homo sapiens), sequence (P16581 whole entry, looked up): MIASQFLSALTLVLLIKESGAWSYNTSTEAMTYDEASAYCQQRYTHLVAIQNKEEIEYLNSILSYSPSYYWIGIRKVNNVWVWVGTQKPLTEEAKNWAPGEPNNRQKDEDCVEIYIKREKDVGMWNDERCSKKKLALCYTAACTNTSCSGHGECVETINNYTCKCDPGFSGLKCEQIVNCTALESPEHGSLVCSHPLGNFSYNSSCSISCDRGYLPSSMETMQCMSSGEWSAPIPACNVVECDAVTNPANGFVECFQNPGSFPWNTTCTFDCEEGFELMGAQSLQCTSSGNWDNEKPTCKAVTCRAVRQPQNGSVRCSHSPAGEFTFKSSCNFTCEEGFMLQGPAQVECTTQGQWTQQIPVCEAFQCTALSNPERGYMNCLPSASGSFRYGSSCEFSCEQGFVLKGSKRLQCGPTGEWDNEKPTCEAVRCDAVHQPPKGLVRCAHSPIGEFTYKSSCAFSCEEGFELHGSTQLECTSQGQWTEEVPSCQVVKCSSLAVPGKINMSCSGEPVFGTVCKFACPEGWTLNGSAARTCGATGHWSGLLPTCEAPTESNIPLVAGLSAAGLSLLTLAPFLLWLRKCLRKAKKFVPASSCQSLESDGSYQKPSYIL

C=CC(=C)CC/C=C(\C)CCC=C(C)C
inactive: all assays above

CC(=O)Nc1ccc(O)cc1
inactive: all assays above

C[C@]12CC[C@@H]3c4ccc(O)cc4CC[C@H]3[C@@H]1C[C@@H](O)[C@@H]2O
inactive: all assays above

COc1cccc(O)c1
inactive: all assays above

CC(C)(C)c1ccc(O)c(O)c1
active: [2] 20 µM | [4] 20 µM | [5] 33.4 µM | [6] 30.6 µM | [7] 31.4 µM | [8] 29.3 µM | [9] 29.1 µM
inactive: [1] | [3] | [10]

OCC(F)(F)C(F)(F)C(F)(F)C(F)(F)C(F)(F)C(F)(F)C(F)(F)C(F)(F)C(F)(F)C(F)(F)C(F)(F)F
active: [8] 186 nM and 202 nM | [10] 42.7 nM and 227 nM
inactive: all other assays above

O=C(O)C(F)(F)OC(F)(F)C(F)(F)OC(F)(F)C(F)(F)OC(F)(F)C(F)(F)C(F)(F)C(F)(F)F
active: [1] 8.05 µM and 8.01 µM | [2] 8.13 µM and 8.24 µM | [3] 14.5 µM and 15.7 µM | [4] 30 µM and 36.5 µM | [5] 54.1 µM and 50.8 µM | [6] 47.5 µM and 26 µM | [7] 54.4 µM and 50.9 µM | [8] 44.4 µM and 40.1 µM | [9] 52.4 µM and 46.7 µM | [10] 37.8 µM and 25.8 µM

CCCCC(CC)C(=O)OCCOCCOCCOCCOC(=O)C(CC)CCCC (centres undefined)
inactive: all assays above

O=C1OC2(c3ccccc31)c1cc(I)c(O)c(I)c1Oc1c2cc(I)c(O)c1I
active: [1] 3.51 µM | [2] 14.9 µM | [3] 9.05 µM | [4] 8.71 µM | [5] 8.58 µM | [8] 9.13 µM | [9] 6.33 µM | [10] 3.14 µM
inactive: [6] | [7]

O=C(CCCN1CCC(O)(c2ccc(Cl)cc2)CC1)c1ccc(F)cc1
active: [5] 1.67 µM | [9] 29 µM
inactive: all other assays above

O=C(NO)c1ccccc1
inactive: all assays above

CCOC(=O)CN[C@@H](C(=O)N1CC[C@H]1C(=O)NCc1ccc(/C(N)=N/O)cc1)C1CCCCC1
inactive: all assays above

CS(=O)(=O)c1ccc([C@@H](CC2CCCC2)C(=O)Nc2cnccn2)cc1Cl
inactive: all assays above

CC[N+](CC)(CC)Cc1ccccc1
inactive: all assays above

C=CC(=O)OCCC(F)(F)C(F)(F)C(F)(F)C(F)(F)C(F)(F)C(F)(F)C(F)(F)C(F)(F)F
active: [2] 12.6 µM and 8.83 µM
inactive: all other assays above

CCCCCc1ccc(O)cc1
active: [1] 9.12 µM | [2] 20 µM | [3] 14.8 µM | [4] 29.5 µM | [5] 31.4 µM | [6] 36.1 µM | [7] 28.4 µM | [8] 31.7 µM | [9] 31.4 µM | [10] 1.39 µM

CCCCCCCCCCCCCCCCCC[N+](C)(C)Cc1ccccc1
inactive: [10]
active: [1] 6.52 µM | [2] 2.75 µM | [3] 2.95 µM | [4] 2.74 µM | [5] 2.87 µM | [6] 5.17 µM | [7] 2.66 µM | [8] 2.71 µM | [9] 2.97 µM

OCC(CO)(CBr)CBr
inactive: all assays above

Cc1ccc(C(=O)c2ccccc2)cc1
active: [10] 1.05 µM
inactive: all other assays above

OCCN1CN(CCO)CN(CCO)C1
active: [4] 36 µM | [5] 29.9 µM | [6] 28.2 µM | [8] 31.4 µM | [9] 13.1 µM
inactive: all other assays above

CCCCc1oc2ccccc2c1C(=O)c1cc(I)c(OCCN(CC)CC)c(I)c1
inactive: [10]
active: [1] 11.9 µM | [2] 6.54 µM | [3] 9.85 µM | [4] 13.9 µM | [5] 24.2 µM | [6] 25.9 µM | [7] 19.4 µM | [8] 19.1 µM | [9] 26.1 µM

CCCCC=O
inactive: all assays above

CN(C)CCOC(c1ccccc1)c1ccccc1
inactive: all assays above

N=C(N)c1ccc(OCCCCCOc2ccc(C(=N)N)cc2)cc1
active: [6] 12.7 µM | [8] 17.5 µM
inactive: all other assays above

Oc1c(Cl)cc(Cl)cc1Sc1cc(Cl)cc(Cl)c1O
active: [1] 2.23 µM and 2.57 µM | [2] 1.88 µM and 2.08 µM | [3] 3.48 µM and 3.57 µM | [4] 14.2 µM | [5] 35.1 µM and 31.9 µM | [6] 36.5 µM and 33.4 µM | [7] 20 µM and 6.67 µM | [8] 35.4 µM and 35.6 µM | [9] 31.4 µM and 30.1 µM | [10] 20 µM
inactive: [10]

CCCCCCCCCCCCOS(=O)(=O)O
active: [1] 20 µM | [2] 30.9 µM | [3] 31.1 µM
not listed: [7]
inactive: all other assays above

Cc1ccc(N=Nc2c(O)ccc3ccccc23)c(C)c1
inactive: all assays above

O=C(NCc1ncc(C(F)(F)F)cc1Cl)c1c(Cl)cccc1Cl
inactive: all assays above

NC(=NCCCCCCN=C(N)/N=C(\N)Nc1ccc(Cl)cc1)/N=C(\N)Nc1ccc(Cl)cc1
active: [1] 6.01 µM | [2] 2.67 µM | [3] 4.99 µM | [4] 5.33 µM | [6] 2.36 µM | [7] 5.33 µM | [8] 4.94 µM | [9] 4.95 µM
inactive: [10]
